# Source: PubChem BioAssay (EPA / NIEHS)
# Activity calls are given as the source filed them. The calls were made as follows: active = hit-call score of the fitted dose curve at least 0.9, where 1 is the maximum; inactive = score below 0.9.
# Read-out: Pro-epidermal growth factor (Homo sapiens) (UniProt P01133)
# Test: LTEA_HepaRG_EGF: Life Technologies and Expression Analysis (LTEA) Assay for Epidermal growth factor (EGF) using HepaRG (AID 2283489)
# Details: mRNA level, 48 h; actives raise or lower the signal
# Summary of the method: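 HepaRG cells (~100,000/well, 48 h pre-culture) exposed in duplicate for 48 h in serum-free induction medium to 8 half-log concentrations up to 100 uM in 0.5% DMSO. EGF mRNA by qRT-PCR, normalized to ACTB/GAPDH/POLR2A; bidirectional fit versus DMSO.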
Compound,outcome,AC50
O=C(O)C1C(C(=O)O)C2(Cl)C(Cl)=C(Cl)C1(Cl)C2(Cl)Cl (configuration not stated),inactive,
CN(C)C(=O)Cl,inactive,
ClC(Cl)(Cl)c1ccccc1,inactive,
ClC(Cl)c1ccccc1,inactive,
O=P1(N(CCCl)CCCl)NCCCO1 (configuration not stated),inactive,
CC(Cl)(Cl)C(=O)O,inactive,
CCCCc1ccccc1,inactive,
O=C(O)C(Cl)Cl,inactive,
Nc1ccc2ccccc2c1,inactive,
CCCN(CCC)c1c([N+](=O)[O-])cc(C(C)C)cc1[N+](=O)[O-],,29 µM (active)
Nc1cc2c3c(c1)C(c1ccccc1)=N[C@@H](NC(=O)c1cccnc1)C(=O)N3CC2,inactive,
CCOS(=O)(=O)OCC,inactive,
CCNc1nc(Cl)nc(NC(C)(C)C)n1,inactive,
c1ccc(OP(Oc2ccccc2)Oc2ccccc2)cc1,inactive,
CSC(C)(C)C=NO,inactive,
COCCOCCO,inactive,
CCCCN(CCCC)SN(C)C(=O)Oc1cccc2c1OC(C)(C)C2,inactive,
c1nc[nH]n1,inactive,
c1cc2c3c(cccc3c1)CC2,inactive,
CCC(C)(C)c1ccc(O)cc1,inactive,
[N-]=[N+]=[N-],inactive,

# Read-out: Early growth response protein 1 (EGR1) transcription factor, EGR1 (gene 1958)
# Test: LTEA_HepaRG_EGR1: Life Technologies and Expression Analysis (LTEA) Assay for Early growth response protein 1 (EGR1) transcription factor using HepaRG (AID 2283490)
# Details: mRNA level, 48 h; actives raise or lower the signal
# Summary of the method: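 HepaRG, 48 h exposure, 8-pt half-log series from 100 uM, 0.5% DMSO vehicle; EGR1 transcript by TaqMan qRT-PCR (Fluidigm array), housekeeping-normalized; bidirectional fit relative to DMSO baseline.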
Compound,outcome,AC50
O=C(O)C1C(C(=O)O)C2(Cl)C(Cl)=C(Cl)C1(Cl)C2(Cl)Cl (configuration not stated),inactive,
CN(C)C(=O)Cl,inactive,
ClC(Cl)(Cl)c1ccccc1,inactive,
ClC(Cl)c1ccccc1,inactive,
O=P1(N(CCCl)CCCl)NCCCO1 (configuration not stated),inactive,
CC(Cl)(Cl)C(=O)O,inactive,
CCCCc1ccccc1,inactive,
O=C(O)C(Cl)Cl,inactive,
Nc1ccc2ccccc2c1,inactive,
CCCN(CCC)c1c([N+](=O)[O-])cc(C(C)C)cc1[N+](=O)[O-],inactive,
Nc1cc2c3c(c1)C(c1ccccc1)=N[C@@H](NC(=O)c1cccnc1)C(=O)N3CC2,inactive,
CCOS(=O)(=O)OCC,inactive,
CCNc1nc(Cl)nc(NC(C)(C)C)n1,inactive,
c1ccc(OP(Oc2ccccc2)Oc2ccccc2)cc1,inactive,
CSC(C)(C)C=NO,inactive,
COCCOCCO,inactive,
CCCCN(CCCC)SN(C)C(=O)Oc1cccc2c1OC(C)(C)C2,inactive,
c1nc[nH]n1,,0.109 µM (active)
c1cc2c3c(cccc3c1)CC2,inactive,
CCC(C)(C)c1ccc(O)cc1,inactive,
[N-]=[N+]=[N-],inactive,
